# Results as given in PubChem BioAssay AID504648 (National Center for Advancing Translational Sciences (NCATS), 2011).
# Among all 390,000 compounds or so, about 610 (0.16%) were called active. Roughly 4% stayed inconclusive and do not appear here. Calls come from the whole dose curve; as a rule, active = well fitted inhibition curve with a large enough effect; inconclusive = small, poorly fitted or top-dose-only effect, or effect the other way, or another doubt; inactive = no such curve, though single readings can be large or run the other way. Only a selection was taken, and actives are over-represented in it overall.
# Assay: Nrf2 qHTS screen for inhibitors: counterscreen for cytotoxicity
# Conditions: A549 ARE-Fluc cells, CellTiter-Fluor viability, 18-24 h; series mostly up to 46 µM; activity change, negative = cytotoxicity: at the top concentration
# From the text: NIH Molecular Libraries Probe Production Network [MLPCN]
# NIH Chemical Genomics Center [NCGC]
# Assay Provider: Shyam Biswal, Johns Hopkins University
# Nrf2 is a transcription factor that maintains cellular redox homoestasis and protects cells from xenobiotics. Nrf2 binds to the antioxidant response element (ARE) to induce gene expression of a broad spectrum of genes that encode for antioxidants. […] Finding a small molecule that act as an inhibitor of Nrf2 function would represent a novel therapeutic target that could lead to improvement in survival of patients undergoing chemo- and/or radio- therapy.
# So here we implemented a counterscreen to weed out the cytotoxic compounds.
# 1. Shibata, T., et al., Genetic Alteration of Keap1 Confers Constitutive Nrf2 Activation and Resistance to Chemotherapy in Gallbladder Cancer. Gastroenterology, 2008.
# 2. Sjoblom, T., et al., The consensus coding sequences of human breast and colorectal cancers. Science, 2006. 314(5797): p. 268-74.
# NCGC Assay Protocol Summary:
# A concentration-response assay was performed with A549 ARE_Fluc cells which are suspended in 5% FBS OPTI-MEM. Five uL were dispensed into 1536-well white TC-treated plate using the Kalypsys dispenser to achieve a density of 5000 cells/well in all columns except column 1. The plate is incubated at 37deg C at 5% CO2 for 2 hours before 23 nL of compounds are added with the Kalypsys pin tool equipped with a 1,536-pin array containing 10-nL slotted pins (FP1S10, 0.457-mm diameter, 50.8 mm long; V&P Scientific). The control compounds Budesonide and Staurosporine are both added at a concentration of 2mM and Budesonide is also added as a 1:10 titration, starting at 200uM, to achieve dose-response. After an 18-24 hour incubation at 37deg C at 5% CO2, 5ul of medium is added to column 1. Afterwards 1ul of 5x of CellTiter-Fluor (Promega) is added to every well. The plate is then incubated at 37deg C at 5% CO2 for 30 minutes before they are read on the ViewLux (Perkin Elmer) for a fluorescent read Ex=405(10)/Em=525(10) for a 3 second exposure, 2x binning, and high gain. Then 3 uL of 3x BugLite is dispensed into all wells and the plate is incubated at ambient room temperature for 15 minutes. Afterwards another ViewLux read is performed using the clear filter to get a luminescent read with the settings of 40 second exposure, 2x binning, and high gain. Cytotoxicity is assessed through the first fluorescent read and then biochemical activity against Nrf2 is measured in the luminescent read.
# % is set by controls: 0 for no effect and ±100 for the full control effect; potency is the fitted concentration of half-maximal effect.
Compound,"activity change, negative = cytotoxicity",Potency
O=C(CSc1nnc(-c2ccccc2F)o1)Nc1cccc(C(F)(F)F)c1,0.119% (inactive),–
C/C(Cc1ccccc1)=N\NC(=O)CNC(=O)c1ccccc1Cl,0.489% (inactive),–
O=S(=O)(Nc1cccc2cccnc12)c1cccc2cccnc12,-15.4% (inactive),–
COc1ccc(C(=O)NC(=S)N2CCNC(=O)C2CC(=O)OC(C)C)cc1 (centres undefined),-0.593% (inactive),–
COc1ccc(-c2nc(=N)sn2-c2ccccc2)cc1,-0.495% (inactive),–
Cc1noc(C)c1-c1ccc2ncnc(NCc3ccc4[nH]ccc4c3)c2c1,-2.7% (inactive),–
O=C(CNC(=O)c1ccc(Cl)c(C(F)(F)F)c1)OC(C(=O)Nc1cc(C(F)(F)F)ccc1Cl)c1ccccc1 (centres undefined),6.99% (inactive),–
C/C(=N/NC(=O)CSc1ccccn1)c1ccc([N+](=O)[O-])cc1,-8.17% (inactive),–
O=C(NC(Nc1nc2ccc([N+](=O)[O-])cc2s1)(C(F)(F)F)C(F)(F)F)c1ccccc1,–,10.3 µM (active)
O=C(CNC(=O)c1ccc(Cl)cc1Cl)OC(C(=O)Nc1cc(C(F)(F)F)ccc1Cl)c1ccccc1 (centres undefined),4.24% (inactive),–
O=C1C(F)N([S+](=O)([O-])c2ccc3c(c2)OCCO3)CCN1[S+](=O)([O-])c1c(F)cccc1F (centres undefined),1.53% (inactive),–
CCCCCCC1(C)NC(c2ccc3c(c2)OCO3)=CC(c2ccccc2O)N1 (centres undefined),1.15% (inactive),–
O=C(c1ccco1)N(Cc1cccs1)c1ccc(O)cc1,18.3% (inactive),–
COc1ccc(N2CCN(S(=O)(=O)c3ccc4c(c3)CC(=O)N4)CC2)cc1,-0.133% [at 92.2 µM] (inactive),–
CCO/C=C1\C(=O)N(c2ccc(OCC)cc2)C(=O)c2ccccc21,1.75% (inactive),–
COc1ccccc1C(=O)OCc1cc(=O)n2nc(-c3cccs3)sc2n1,–,inactive
CN=C1C=C/C(=N/N=c2\ccn(O)cc2C)C=C1C,–,16.4 µM (active)
CCOc1ccc(NC(=O)CSc2nnc3c(n2)[nH]c2ccc(S(=O)(=O)N4CCOCC4)cc23)cc1,5.87% (inactive),–
CCCS(=O)(=O)Nc1cccc(-c2cn3ccsc3n2)c1,-0.488% (inactive),–
COC(=O)Cc1csc(/N=C/c2c(O)n(-c3cccc(C(F)(F)F)c3)c(=O)c3ccccc23)n1,-0.417% (inactive),–

Compound,"activity change, negative = cytotoxicity",Potency
Cc1ccc(-c2nc(CS(=O)(=O)CC(=O)NCc3ccccc3Cl)c(C)o2)cc1,-3.48% (inactive),–
CC(=NNC(=S)N1CCCCCC1)c1ccccn1,–,20.6 µM (active)
N#CN1CCC(NC(=O)c2ccc(F)cc2)CC1,0.665% (inactive),–
COc1ccc(-c2ccc(OC)c(C3C4C=CCC(C)C4C(=O)N3Cc3ccccc3)c2)cc1C (centres undefined),9.58% (inactive),–
O=C(Nc1cccc(S(=O)(=O)Nc2ccc(Cl)cc2)c1)c1ccc2c(c1)OCCO2,–,16.4 µM (active)
C=C1CCN(C(CC(C)C)C(=O)N2CCOCC2)S(=O)(=O)c2ccccc21 (centres undefined),5.21% (inactive),–
COc1cc(NS(=O)(=O)c2ccc3c(c2)OCC(C(=O)N2CCCC2)O3)cc(OC)c1 (centres undefined),11.7% (inactive),–
COc1ccc(Cn2c(=O)[nH]c3cc(C(=O)N4CCN(C(=O)c5ccco5)CC4)ccc3c2=O)cc1,0.466% (inactive),–
CCc1cccc(NC(=O)c2cnc(N3CCOCC3)c3ccccc23)c1,–,inactive
COC(=O)CCc1ccccc1S(=O)(=O)N(CCC(=O)OC)Cc1ccccc1,-2.64% (inactive),–
NS(=O)(=O)c1ccc(-c2ccc(/C=C3\SC(=O)NC3=O)o2)cc1,–,11.6 µM (active)
COc1ccc(-c2ccc(C3C4C=CCCC4(C)C(=O)N3Cc3ccccc3)c(F)c2)cc1OC (centres undefined),-6.6% (inactive),–
CCOC(=O)c1c(C)[nH]c2c1-c1ccccc1C(=O)C2=O,–,23.1 µM (active)
O=C1CSC2(C(=O)N(Cc3ccccc3)c3ccccc32)N1c1cccc(F)c1 (centres undefined),-6.81% (inactive),–
Cc1noc(C)c1-c1ccc2ncnc(NCc3ccc(F)c(F)c3)c2c1,4.64% (inactive),–
COc1ccc(NC(=O)CSc2nc3ccccc3n2CC(=O)N2CCCCC2C)cc1 (centres undefined),2.61% (inactive),–
Cc1ccc(C)c(N2CCN(C(=O)Cn3nc(C)c4sc5ccccc5c4c3=O)CC2)c1,-0.191% (inactive),–
Cc1cc(C)n2ncc(C(=O)N3CCCC3)c2n1,1.39% (inactive),–
CC(=O)Nc1ccc(C(=O)Nc2cccc(S(=O)(=O)NC3=NCCC3)c2)cc1,-0.73% (inactive),–
Cc1cccc(NC(=O)c2ccc3nc(C(C)C)oc3c2)c1C,-2.46% (inactive),–

Compound,"activity change, negative = cytotoxicity",Potency
O=C(NNC(=O)c1cccc(S(=O)(=O)Nc2ccc(Cl)cc2)c1)c1ccc(=O)[nH]c1,7.7% (inactive),–
CC(Nc1ncnc2ccc(-c3ccc4c(c3)OCO4)cc12)c1ccco1 (centres undefined),-4.09% (inactive),–
Cc1nc(N2CCOCC2)c2c(C(=O)NCc3cccc(Cl)c3)c(C)oc2n1,–,inactive
CCOc1cc(-c2nnc(SCC(=O)NC3CCCC3)nc2-c2ccc(OC)c(OCC)c2)ccc1OC,0.646% (inactive),–
Cc1ccc(/C=C2/SC(=S)N(CCC(=O)NCCCN3CCOCC3)C2=O)cc1,–,14.6 µM (active)
Cc1ccc(NC(=S)N2CCN(c3ncccn3)CC2)cc1C,7.48% (inactive),–
COc1ccc(C(CCN2CCOCC2)c2c(OC)cc(OC)c3c2OC(=O)CC3c2ccc(OC)cc2)cc1 (centres undefined),-15.8% (inactive),–
COc1ccccc1CNc1ccc(-c2nc(-c3ccccc3C)no2)cc1[N+](=O)[O-],-0.21% (inactive),–
CCOC(=O)CNC(=O)c1cc2c(=O)n3cccc(C)c3nc2s1,-10.8% (inactive),–
COc1ccc(-c2nnc(SCC(=O)Nc3ccccc3C)o2)cc1OC,8.42% (inactive),–
Cc1cccc(C)c1-n1c(C)cc(/C=C2\C(=O)NN(c3ccccc3)C2=O)c1C,–,20.6 µM (active)
CCOC(=O)C1CCN(c2ncnc3c2c(-c2ccccc2)cn3-c2cccc(C)c2)CC1,-2.99% (inactive),–
CCN(CC)C(=O)CSc1nc2ccsc2c(=O)n1Cc1ccccc1Cl,-0.0336% (inactive),–
Cc1ccc(NC(=O)c2cc(S(=O)(=O)NCCC3=CCCCC3)ccc2F)cc1C,-27.7% (inactive),–
CSc1ncc(Cl)c(C(=O)Nc2ccc(S(=O)(=O)N3CCCC(C)C3)cc2)n1 (centres undefined),-5.22% (inactive),–
CC(=O)N1CCCc2ccc(NS(=O)(=O)c3ccc(F)cc3F)cc21,-2.91% (inactive),–
O=c1ccc2c(-c3ccccc3S(=O)(=O)O)c3ccc(O)c(O)c3oc-2c1O,–,13 µM (active)
COc1ccc(S(=O)(=O)N2CCCC(C(=O)Nc3ccc(NC(=O)c4ccccn4)cc3)C2)cc1 (centres undefined),-6.09% (inactive),–
O=C1Nc2ccc(Br)cc2/C1=N/N=C/C1=C(N2CCOCC2)C(=C\c2ccccc2)/CC1,–,18.4 µM (active)
